# In ChEMBL document CHEMBL5724796, “Tm Shift (DSF) assay results for EUbOPEN Chemogenomics Library” (2024):
# Residues, ends and D or L forms follow the SMILES beside them. *: point of attachment. CH2Cl = ClC*
# Key:
# Settings in all cases: Compound concentration 20.0 uM
# [1] = target: Tyrosine-protein kinase ABL1 (Homo sapiens) (UniProt P00519)
# [2] = target: Bromodomain-containing protein 4 (Homo sapiens) (UniProt O60885)
# [3] = target: Cyclin-dependent kinase 2 (Homo sapiens) (UniProt P24941)
# [4] = target: Casein kinase I isoform delta (Homo sapiens) (UniProt P48730)
# [5] = target: Glycogen synthase kinase-3 beta (Homo sapiens) (UniProt P49841)
# [6] = target: Mitogen-activated protein kinase 1 (Homo sapiens) (UniProt P28482)
# [7] = target: T1, Aurora kinase A (Homo sapiens) (UniProt O14965)
# T1 sequence (whole entry): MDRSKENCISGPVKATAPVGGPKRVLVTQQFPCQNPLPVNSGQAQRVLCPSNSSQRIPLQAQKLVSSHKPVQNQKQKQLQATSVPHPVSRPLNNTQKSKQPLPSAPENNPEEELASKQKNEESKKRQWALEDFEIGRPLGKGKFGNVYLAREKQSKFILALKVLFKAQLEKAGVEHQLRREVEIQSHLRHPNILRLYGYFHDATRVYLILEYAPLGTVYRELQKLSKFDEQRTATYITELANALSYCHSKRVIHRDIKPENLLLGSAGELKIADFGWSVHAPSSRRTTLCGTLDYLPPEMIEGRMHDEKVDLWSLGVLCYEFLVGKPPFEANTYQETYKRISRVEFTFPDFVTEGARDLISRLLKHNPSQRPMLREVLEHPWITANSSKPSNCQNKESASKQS
# [8] = target: T2, Transcription intermediary factor 1-alpha (Homo sapiens) (UniProt O15164)
# T2 sequence (whole entry): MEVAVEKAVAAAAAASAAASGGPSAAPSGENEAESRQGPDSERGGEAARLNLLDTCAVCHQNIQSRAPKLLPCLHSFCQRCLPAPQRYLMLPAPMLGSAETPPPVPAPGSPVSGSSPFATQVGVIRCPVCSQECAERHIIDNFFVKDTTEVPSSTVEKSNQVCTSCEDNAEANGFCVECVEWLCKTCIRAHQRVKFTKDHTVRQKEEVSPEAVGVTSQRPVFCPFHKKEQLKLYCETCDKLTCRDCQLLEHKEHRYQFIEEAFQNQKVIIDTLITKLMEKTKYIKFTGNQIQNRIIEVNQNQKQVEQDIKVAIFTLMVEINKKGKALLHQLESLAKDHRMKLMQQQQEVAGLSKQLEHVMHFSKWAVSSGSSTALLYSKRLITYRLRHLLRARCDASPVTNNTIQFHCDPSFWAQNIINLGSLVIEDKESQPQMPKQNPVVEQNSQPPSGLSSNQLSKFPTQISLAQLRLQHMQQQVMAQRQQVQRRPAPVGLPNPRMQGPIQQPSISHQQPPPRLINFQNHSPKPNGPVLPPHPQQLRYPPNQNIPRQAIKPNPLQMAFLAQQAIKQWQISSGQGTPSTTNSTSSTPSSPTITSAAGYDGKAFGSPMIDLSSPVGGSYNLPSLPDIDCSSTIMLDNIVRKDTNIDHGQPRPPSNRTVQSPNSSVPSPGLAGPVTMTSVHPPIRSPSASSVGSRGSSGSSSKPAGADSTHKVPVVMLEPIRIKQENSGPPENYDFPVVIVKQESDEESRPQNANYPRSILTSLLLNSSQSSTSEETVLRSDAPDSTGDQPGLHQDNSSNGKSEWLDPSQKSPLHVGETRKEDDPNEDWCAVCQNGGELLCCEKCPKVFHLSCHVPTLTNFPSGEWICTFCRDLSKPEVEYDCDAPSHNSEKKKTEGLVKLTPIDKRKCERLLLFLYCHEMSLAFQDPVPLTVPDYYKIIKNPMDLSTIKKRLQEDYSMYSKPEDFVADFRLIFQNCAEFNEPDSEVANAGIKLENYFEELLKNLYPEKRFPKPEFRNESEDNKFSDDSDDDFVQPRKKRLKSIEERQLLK
# Chain of Tyrosine-protein kinase ABL1 (Homo sapiens) (P00519 whole entry): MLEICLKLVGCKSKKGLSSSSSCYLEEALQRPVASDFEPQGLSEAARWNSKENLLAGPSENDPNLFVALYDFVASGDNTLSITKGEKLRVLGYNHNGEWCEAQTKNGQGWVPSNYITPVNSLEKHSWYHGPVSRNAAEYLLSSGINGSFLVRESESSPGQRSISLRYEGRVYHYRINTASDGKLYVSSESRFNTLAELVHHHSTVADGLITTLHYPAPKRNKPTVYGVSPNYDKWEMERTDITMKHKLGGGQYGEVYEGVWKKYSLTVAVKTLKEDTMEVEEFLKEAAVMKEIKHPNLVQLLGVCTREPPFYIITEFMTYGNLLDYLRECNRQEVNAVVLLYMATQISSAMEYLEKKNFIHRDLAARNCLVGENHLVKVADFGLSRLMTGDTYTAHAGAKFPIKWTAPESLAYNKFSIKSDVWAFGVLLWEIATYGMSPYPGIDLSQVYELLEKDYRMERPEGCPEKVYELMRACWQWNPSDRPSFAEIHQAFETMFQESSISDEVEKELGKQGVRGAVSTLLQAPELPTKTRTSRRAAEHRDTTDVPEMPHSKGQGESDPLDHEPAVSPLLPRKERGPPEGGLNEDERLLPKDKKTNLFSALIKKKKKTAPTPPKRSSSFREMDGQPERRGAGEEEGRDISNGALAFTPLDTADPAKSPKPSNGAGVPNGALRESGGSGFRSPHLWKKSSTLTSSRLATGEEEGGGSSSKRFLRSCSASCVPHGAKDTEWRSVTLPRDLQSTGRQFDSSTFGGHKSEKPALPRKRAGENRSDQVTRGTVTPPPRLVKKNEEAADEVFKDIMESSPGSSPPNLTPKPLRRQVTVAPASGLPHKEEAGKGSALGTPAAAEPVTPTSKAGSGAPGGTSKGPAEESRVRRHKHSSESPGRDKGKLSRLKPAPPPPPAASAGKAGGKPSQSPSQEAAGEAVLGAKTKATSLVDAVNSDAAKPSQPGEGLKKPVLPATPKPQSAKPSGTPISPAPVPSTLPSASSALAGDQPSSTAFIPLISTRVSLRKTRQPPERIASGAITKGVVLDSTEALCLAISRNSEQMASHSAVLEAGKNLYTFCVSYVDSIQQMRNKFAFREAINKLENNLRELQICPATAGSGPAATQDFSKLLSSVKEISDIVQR
# Chain of Glycogen synthase kinase-3 beta (Homo sapiens) (P49841 whole entry, looked up): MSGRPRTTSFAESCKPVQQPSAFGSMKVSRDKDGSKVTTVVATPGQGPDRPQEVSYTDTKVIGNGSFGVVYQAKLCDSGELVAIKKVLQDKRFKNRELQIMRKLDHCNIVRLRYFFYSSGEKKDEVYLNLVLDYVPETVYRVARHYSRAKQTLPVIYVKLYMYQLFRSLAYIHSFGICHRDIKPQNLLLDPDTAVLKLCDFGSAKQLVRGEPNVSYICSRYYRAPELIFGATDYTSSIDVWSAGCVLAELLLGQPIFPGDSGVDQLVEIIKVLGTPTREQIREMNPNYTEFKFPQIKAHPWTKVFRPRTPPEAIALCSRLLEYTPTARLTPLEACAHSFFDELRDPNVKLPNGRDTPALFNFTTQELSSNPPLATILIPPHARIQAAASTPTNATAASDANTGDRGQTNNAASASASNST
# Chain of Casein kinase I isoform delta (Homo sapiens) (P48730 whole entry, looked up, canonical isoform): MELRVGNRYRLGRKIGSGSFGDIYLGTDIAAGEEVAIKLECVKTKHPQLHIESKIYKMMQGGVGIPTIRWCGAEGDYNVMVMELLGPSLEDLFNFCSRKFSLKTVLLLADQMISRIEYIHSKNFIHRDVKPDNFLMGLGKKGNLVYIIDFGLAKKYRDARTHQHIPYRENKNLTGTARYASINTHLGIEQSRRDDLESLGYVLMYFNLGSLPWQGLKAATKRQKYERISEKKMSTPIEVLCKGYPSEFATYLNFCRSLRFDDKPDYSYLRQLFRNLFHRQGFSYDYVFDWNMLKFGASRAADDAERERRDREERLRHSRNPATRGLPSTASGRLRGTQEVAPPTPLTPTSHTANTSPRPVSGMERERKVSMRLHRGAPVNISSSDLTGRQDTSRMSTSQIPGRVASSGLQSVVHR
# Chain of Mitogen-activated protein kinase 1 (Homo sapiens) (P28482 whole entry): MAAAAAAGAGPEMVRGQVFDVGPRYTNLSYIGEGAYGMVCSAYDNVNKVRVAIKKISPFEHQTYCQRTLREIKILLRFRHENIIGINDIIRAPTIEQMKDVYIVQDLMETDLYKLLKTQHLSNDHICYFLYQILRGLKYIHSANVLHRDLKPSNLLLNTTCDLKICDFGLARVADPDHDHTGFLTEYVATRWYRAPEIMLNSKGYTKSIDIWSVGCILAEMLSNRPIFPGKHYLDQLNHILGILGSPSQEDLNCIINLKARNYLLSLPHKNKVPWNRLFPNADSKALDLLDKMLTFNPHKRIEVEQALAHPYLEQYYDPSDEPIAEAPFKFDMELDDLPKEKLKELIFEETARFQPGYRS
SMILES,ΔTm [1] [°C],ΔTm [2] [°C],ΔTm [3] [°C],ΔTm [4] [°C],ΔTm [5] [°C],ΔTm [6] [°C],ΔTm [7] [°C],ΔTm [8] [°C]
CN1C(=O)c2c(nn(Cc3ccc(-c4cccc(F)n4)cc3)c2Nc2ccccc2)N2C1=N[C@@H]1CCC[C@@H]12,0.2,0.64,-0.42,-0.09,2.76,0.5,-0.82,0.46
COc1cc2c(cc1OC)[C@H]1C[C@@H](OC(=O)[C@@H](N)C(C)C)[C@H](CC(C)C)CN1CC2,0.26,1.87,0.58,-0.31,-0.94,0.3,-1.54,0.19
NC(=O)C1CCCc2c1[nH]c1ccc(Cl)cc21 (configuration not stated),0.6,-2.56,0.2,-0.38,0.62,0.17,-0.98,-0.37
Cn1c(=O)c2c(nc(N3CCNCC3)n2Cc2nnc(-c3ccc(Cl)c(Cl)c3)o2)n(C)c1=O,0.59,-3.55,0.01,0.33,-0.89,0.1,-0.39,-0.46
CN(CC[C@@H](Oc1ccc(-c2ccccc2)cc1)c1ccc(F)cc1)CC(=O)O,0.28,-0.22,-0.22,0.15,-0.98,0.32,-1.2,2.77
CCCCCCNC(=O)n1cc(F)c(=O)[nH]c1=O,0.09,-1.76,-0.24,-0.3,-0.82,0.03,-1.98,0.05
O=C(NCCCn1ccnc1)c1cc2nc(-c3ccccc3)cc(-c3ccccc3)n2n1,0.26,-2.23,-0.13,0.15,-0.59,-2.4,-0.86,-0.04
CCC(=O)N[C@H]1CC[C@@H](C(=O)N(C)c2ccc(-c3nc4ccccc4o3)cc2)C1,0.54,0.67,-0.03,0.1,-0.48,-0.17,-0.05,-0.29
COc1nc(N)nc(Nc2cc(S(N)(=O)=O)ccc2N[C@@H](c2cccc3c2OC(F)(F)O3)c2ncccc2Cl)n1,1.16,-2.02,-0.4,0.06,-3.33,-12.4,-1.68,0.11
Cn1nc(C(C)(C)C)cc1C(=O)NC(Cc1cccc(Cl)c1)C(=O)NCC#N (configuration not stated),0.37,-2.22,0.71,0.04,0.23,0.2,-1.33,0.74
CC(=O)Nc1ccc(C(=O)Nc2ccc(F)cc2N)cc1,2.43,-2.84,-0.66,0.17,-3.79,-0.66,-2.46,-0.15
CN1CCc2c(n(Cc3ccc(C(=O)NO)cc3)c3ccccc23)C1,0.24,-1.44,0.56,-0.06,-0.89,0.14,-0.37,-1.21
COc1cc(-c2cn(C)c(=O)c3cnccc23)cc(OC)c1CN(C)CC(=O)NCCOCCOCCNc1cccc2c1C(=O)N(C1CCC(=O)NC1=O)C2=O (configuration not stated),0.07,-1.54,0.21,0.06,0.14,-0.38,-1.03,-0.75
NCCCOc1cc2ccccc2cc1C(=O)NCCOc1cc2ccccc2cc1C(=O)Nc1ccc(Cl)cc1O,0.27,-4.42,-1.85,0.11,-2.72,-1.61,-3.9,-0.59
Cn1c(OC[C@H]2CC[C@H](C(F)(F)F)CC2)nn2c(C3CCOCC3)ncc2c1=O,0.42,-3.44,-0.19,-0.45,0.18,0.06,-2.37,-1.13
CC(=O)N[C@@H](CC(C)C)C(=O)N[C@@H](CCC(=O)O)C(=O)N[C@@H](Cc1cnc[nH]1)C(=O)N[C@@H](CC(=O)O)C(=O)CCl (Ac-LEHD-CH2Cl),0.46,-2.67,-0.58,0.2,0.91,0.29,-1.15,-1.2
O=C(C1CC1)N1CCN(Cn2sc3ccccc3c2=O)CC1,-7.31,-4.76,-3.3,-0.26,0,-4.19,-1.92,0
COc1ccc(-n2c(SCCCN3C(=O)c4cccc5cccc(c45)C3=O)nnc2-c2ccncc2)cc1,0.68,-3.3,-0.02,0.26,-0.45,0.07,-1.38,0.1
CCCNC(=O)[C@H]1O[C@@H]1C(=O)N[C@H](C(=O)N1CCC[C@H]1C(=O)O)[C@@H](C)CC,0.43,-1.16,-0.18,-0.02,0.22,-0.39,-1.17,-0.81
